Assay outcomes (PubChem)
In the library only some 7.3% were active in any assay of this set; here they are far more common.
SMN2 splice enh – enhancers of SMN2 splice variant expression | HEK293 SMN2-luciferase splicing reporter, luminescence, 30-36 h | Potency, µM (series often up to 46.1 µM), inactives show top-dose activity change, positive = activation, hits mostly activators | hit rate 2.8% among 210,000; also: % of control where 0% means no effect; nearly all actives have a fitted effect of over 55% in size
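qHTS luciferase splicing reporter: luminescence rises when SMN2 exon 7 is included in transfected HEK293 cells. Compound exposure lasted 30-36 h at 37C, with 4.5 mM final sodium butyrate as control, followed by a ONE-Glo read.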
NPC1 prom act – activators of NPC1 promoter | Huh7 NPC1 promoter luciferase reporter, 24 h | Potency, µM (doses to about 9.22 µM), for inactives: at the top dose activation, most hits filed as activators | hit rate 2.4% among 320,000 | AID 485313; also: % of control where 0% means no effect; nearly all actives have a fitted effect of over 60% in size
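Luminescence read-out of NPC1 promoter-driven luciferase in stably transfected Huh7 cells; compounds delivered in DMSO and left 24 h at 37C, 5% CO2, qHTS titration format.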
FLuc modulator – inhibits or activates purified firefly luciferase, miR-21 counter-screen. Potency, µM (doses to about 57.5 µM), without a hit: top-dose activity change, negative = inhibition, actives largely listed as inhibitors. purified FLuc, Km substrates, luminescence inhibition. hit rate 6.9% among 360,000;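 also: plate controls were vehicle for no effect and reference inhibitor for full effect; nearly all actives have a fitted effect of over 55% in size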
Target sequence (P08659 whole entry, looked up): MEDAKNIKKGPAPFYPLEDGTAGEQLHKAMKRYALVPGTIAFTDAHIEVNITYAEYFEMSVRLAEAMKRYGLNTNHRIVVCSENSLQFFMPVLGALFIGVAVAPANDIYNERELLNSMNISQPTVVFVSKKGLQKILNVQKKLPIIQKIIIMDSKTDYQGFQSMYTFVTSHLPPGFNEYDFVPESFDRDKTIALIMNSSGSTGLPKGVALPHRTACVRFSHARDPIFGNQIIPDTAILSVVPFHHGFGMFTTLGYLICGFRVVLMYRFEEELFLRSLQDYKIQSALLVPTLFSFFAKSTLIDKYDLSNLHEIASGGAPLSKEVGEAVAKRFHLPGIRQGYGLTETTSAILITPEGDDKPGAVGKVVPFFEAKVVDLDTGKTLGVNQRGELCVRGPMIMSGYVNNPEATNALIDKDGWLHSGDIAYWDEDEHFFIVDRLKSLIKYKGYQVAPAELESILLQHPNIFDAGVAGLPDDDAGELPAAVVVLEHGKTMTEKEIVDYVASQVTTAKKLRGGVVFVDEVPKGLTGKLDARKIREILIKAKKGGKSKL
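Purified P. pyralis luciferase, 10 nM final, with Km-level 10 uM D-luciferin and 10 uM ATP in 50 mM Tris acetate pH 7.5, 10 mM Mg acetate, 0.01% Tween-20, 0.05% BSA; 6-point qHTS titration about 60 µM downward; luminescence read.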
Rab9 promoter act – activators of Rab9 promoter | Huh7 Rab9 promoter-luciferase reporter, luminescence, 24 h | Potency, µM (highest dose often 9.22 µM), for the others: at the highest dose activation, negative = inhibition, hits mostly activators | hit rate 2.8% among 320,000; also: % of control where 0% means no effect; nearly all actives have a fitted effect of over 60% in size
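Huh7 cells stably carrying Rab9 promoter–luciferase reporter, plated 1500 cells/well, compound added after 2 h and incubated 24 h at 37 °C; luciferase luminescence then read after 10 min with detection reagent.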
p53 reactivation – re-activators of mutant p53. hit rate 0.063% among 320,000. H1299 p53-A138V BP100-luciferase reporter, luminescence, 24 h. Potency, µM (doses to about 92.2 µM), without a hit: at the top dose activity change, positive = activation, usual class: activators; also: % of control where 0% means no effect; nearly all actives have a fitted effect of over 45% in size
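p53-null H1299 cells stably carrying temperature-sensitive p53-A138V and a BP100-luciferase reporter were pinned with compounds (4-point, 1:5 series) and held 24 hrs at 37 deg C. Luminescence was read 10 min after detection reagent.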
ELG1 genotoxic – induces genotoxicity in HEK293T cells with luciferase-tagged ELG1; hit rate 1.3% among 330,000; AID 504466; Potency, µM (series often up to 46 µM), for the others: top-dose activity change, positive = activation, most hits filed as activators; HEK293T ELG1-luciferase reporter, luminescence, 16 h; also: % of control where 0% means no effect; nearly all actives have a fitted effect of over 60% in size
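ELG1-luciferase HEK293T cells, 2,000/well; compound pinned in; 16 hr, 37 °C, 5% CO2; ONE-Glo, 30 min RT; luminescence on CCD imager.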
An asterisk follows results filed as active. Calls follow the shape of the dose curve; as a rule, active = well fitted curve in the direction sought with a large enough effect; inconclusive = small, poorly fitted or top-dose-only effect, or another doubt; inactive = no such curve, though single readings can be large; an effect the other way counts as inactive or inconclusive. Potency is read from the fitted curve at half-maximal effect.

What do the screens show for `Cc1ccsc1/C=N/N=C1\C(=O)Nc2ccccc21`?
SMN2 splice enh: 0%; NPC1 prom act: inconclusive; FLuc modulator: inconclusive; Rab9 promoter act: 23%; p53 reactivation: 11%; ELG1 genotoxic: 10%

What do the screens show for `O=C(Nc1ccc2c(c1)OCCO2)NC12CC3CC(CC(C3)C1)C2`?
SMN2 splice enh: 22µM*; NPC1 prom act: 2.5µM*; FLuc modulator: 6µM*; Rab9 promoter act: 1.3µM*; p53 reactivation: inconclusive; ELG1 genotoxic: inconclusive

Results for Cc1cc(C)cc(NC(=O)c2cn3c4c(ccc(Cl)c4c2=O)OC(C)C3)c1 (configuration not stated) ?
FLuc modulator: 7%

How did O=C(O/N=C1/CCCc2occc21)c1ccc(Cl)cc1Cl do in these assays?
NPC1 prom act: -3%; FLuc modulator: 5.4µM*; Rab9 promoter act: -4%; p53 reactivation: 13%; ELG1 genotoxic: 3%

How did O=C(CCCOc1ccccc1)Nc1ccc2c(c1)OCCO2 do in these assays?
NPC1 prom act: 1%; FLuc modulator: 12µM*; Rab9 promoter act: 3%; p53 reactivation: 21%; ELG1 genotoxic: inconclusive

Results for CCN1CCN(c2ncc3c(n2)CCN(CC(C)C)C3)CC1 ?
FLuc modulator: -4%

What do the screens show for `C/C(=N/NS(=O)(=O)c1ccc(Br)cc1)c1ccc(NC(=O)c2ccc(C)o2)cc1`?
SMN2 splice enh: 14%; NPC1 prom act: 2%; FLuc modulator: 24µM*; Rab9 promoter act: 7%; p53 reactivation: 19%; ELG1 genotoxic: -1%

How did CCc1c(C)sc(NC(=O)c2cc3nc(-c4ccc(OC)cc4)cc(C(F)(F)F)n3n2)c1C(=O)OC do in these assays?
SMN2 splice enh: 11%; FLuc modulator: 0%

What do the screens show for `CCOc1ccccc1C(=O)Nc1cc2c(cc1C)n(C)c(=O)c(=O)n2C`?
FLuc modulator: 1%

Results for CCCCCCCCNCCS(=O)(=O)NN1CCOCC1 ?
p53 reactivation: -5%; ELG1 genotoxic: -4%

How did O=C(CN1C(=O)S/C(=C/c2ccc(N3CCOCC3)cc2)C1=O)N1CCOCC1 do in these assays?
SMN2 splice enh: inconclusive; NPC1 prom act: 27%; FLuc modulator: 3µM*; Rab9 promoter act: 22%; p53 reactivation: inconclusive; ELG1 genotoxic: inconclusive

What do the screens show for `COc1cc(C(=O)Nc2ccc3nc4n(c(=O)c3c2)CCCC4)ccc1Br`?
NPC1 prom act: -2%; FLuc modulator: 0%; Rab9 promoter act: -1%; p53 reactivation: 1%; ELG1 genotoxic: -3%

How did CCOC(=O)c1cc(-c2ccccc2)n(CCC(=O)Nc2ccc(Cl)c(C(F)(F)F)c2)c1C do in these assays?
FLuc modulator: 0%

Results for Cc1csc2nc(COC(=O)CNC(=O)c3ccc(F)cc3)cc(=O)n12 ?
FLuc modulator: -8%

Results for CCOc1ccc(S(=O)(=O)NCCC(=O)Nc2cccc(C(=O)OC)c2)cc1 ?
NPC1 prom act: 10%; FLuc modulator: -9%; Rab9 promoter act: 3.2µM*; p53 reactivation: 11%; ELG1 genotoxic: 14%

How did NC(=NC(=O)c1ccc(OC(F)(F)F)cc1)c1ccc(C(F)(F)F)cn1 do in these assays?
NPC1 prom act: -3%; FLuc modulator: 1%; Rab9 promoter act: -12%; p53 reactivation: -4%; ELG1 genotoxic: -3%

How did CC(NC(=O)/C(C#N)=C/c1cccs1)c1ccccc1 (configuration not stated) do in these assays?
SMN2 splice enh: -1%; NPC1 prom act: -2%; FLuc modulator: -6%; Rab9 promoter act: -3%; p53 reactivation: -1%; ELG1 genotoxic: -2%

What do the screens show for `CCOc1ccc(-n2c(SCC(=O)N3CCCCC3)nc3c([nH]c4ccccc43)c2=O)cc1`?
FLuc modulator: 1%

How did CCOC(=O)NC[C@H](Cc1ccc(OCCc2nc(-c3ccccc3)oc2C)cc1)N/C(C)=C\C(=O)c1ccc(C(F)(F)F)cc1 do in these assays?
SMN2 splice enh: -28%

How did Cn1c2ccccc2c(=O)c2cc(C#CC3(O)CCCCC3)ccc21 do in these assays?
NPC1 prom act: inconclusive; FLuc modulator: 0.076µM*; Rab9 promoter act: inconclusive; p53 reactivation: 3%; ELG1 genotoxic: 0.12µM*
